The full list was thinned out, with hits kept by preference.
RE007 growth inh: less growth of the S. pombe RE007 Vpr strain; S. pombe RE007 Vpr strain, BacTiter-Glo ATP luminescence, 24 h; Potency, µM (titrated, usually from 92.2 µM), for inactives: at the highest dose activity change, negative = less growth, most hits filed as inhibitors; actives 0.21% (n = 360,000); active means well fitted falling curve with a large enough effect; inconclusive means small, poorly fitted or top-dose-only effect; inactive means no such curve, though single readings can be large or run the other way; further: potency means the concentration at half of the fitted maximal effect; on the % scale 0 is the no-effect control and ±100 the full control effect; nearly all actives have a fitted effect of over 50% in size
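Fission yeast strain RE007, carrying one chromosomally integrated HIV-1 vpr copy, was seeded at OD 0.01 in PMG+AL medium with 23 nL pinned compound. After 24 h at 30 °C and 99% humidity, viability was read by BacTiter-Glo luminescence.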
FBPA Giardia inh: inhibitors of Giardia lamblia fructose-1,6-bisphosphate aldolase | A8B2U2 | purified Giardia FBPA | Potency, µM (highest dose often 59.6 µM), for inactives: at the top dose activity, negative = inhibition, actives largely listed as inhibitors | actives 0.71% (n = 290,000) | AID 2451; further: potency means the concentration at half of the fitted maximal effect; on the % scale 0 is the no-effect control and ±100 the full control effect; nearly all actives have a fitted effect of over 55% in size
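Giardia FBPA (40 nM reagent) was preincubated 10 min at RT with compound (up to 57.5 uM final), then substrate plus GAPDH/TPI/NAD/arsenate coupling system with diaphorase/resazurin was added; resorufin fluorescence (525/598 nm) was read after 20 min.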
CHX counter: counter-screen for Shiga toxin inhibitors: cycloheximide protein synthesis inhibition. cell reporter, cycloheximide protein synthesis inhibition counterscreen. max response, %. actives 12% (n = 300,000); in the data active means max response mostly above about 13%, no sharp cut-off; inactive means mostly below about 14%; further: read at 38.3 µM for the half of the compounds with a filed dose; 0% is about no effect
LmPK inhibitor: blocks Leishmania mexicana pyruvate kinase activity | actives 0.37% (n = 290,000) | Potency, µM (titrated, usually from 57.5 µM), for the others: top-dose activity change, negative = inhibition, usual class: inhibitors | AID 1721 | Q27686 | purified LmPK, Kinase-Glo ATP luminescence, 1 h; further: potency means the concentration at half of the fitted maximal effect; on the % scale 0 is the no-effect control and ±100 the full control effect
Target sequence (Q27686 whole entry, looked up): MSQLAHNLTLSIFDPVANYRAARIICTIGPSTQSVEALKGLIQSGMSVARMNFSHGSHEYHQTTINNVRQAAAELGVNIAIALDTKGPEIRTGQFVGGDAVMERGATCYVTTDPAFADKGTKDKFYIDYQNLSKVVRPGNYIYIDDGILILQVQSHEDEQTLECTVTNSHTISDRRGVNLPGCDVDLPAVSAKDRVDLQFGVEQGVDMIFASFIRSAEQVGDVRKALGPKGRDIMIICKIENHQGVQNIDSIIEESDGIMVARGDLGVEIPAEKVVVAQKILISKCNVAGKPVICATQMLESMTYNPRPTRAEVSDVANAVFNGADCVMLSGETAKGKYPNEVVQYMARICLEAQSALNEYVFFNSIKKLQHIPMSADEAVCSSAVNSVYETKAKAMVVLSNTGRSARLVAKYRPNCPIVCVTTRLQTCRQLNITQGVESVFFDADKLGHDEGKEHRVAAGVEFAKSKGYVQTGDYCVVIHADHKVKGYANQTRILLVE
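qHTS format; LmPK 0.1 nM; substrates PEP 0.5 mM and ADP 0.1 mM. One-hour room-temperature incubation, then coupled luciferase luminescence; 0.5 nM enzyme wells mark activation.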
TbPYK inhibitor: T. brucei pyruvate kinase inhibition | AID 624173 | TbPYK enzyme, Kinase-Glo Plus ATP luminescence, 45 min | Q57TT1 | Potency, µM (titrated, usually from 76.8 µM), without a hit: top-dose activity, negative = inhibition, hits mostly inhibitors | actives 0.12% (n = 410,000); further: potency means the concentration at half of the fitted maximal effect; on the % scale 0 is the no-effect control and ±100 the full control effect; nearly all actives have a fitted effect of over 50% in size
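Assay buffer: 50 mM TEA pH 7.2, 100 mM KCl, 10 mM MgCl2, 0.05% BSA, 0.01% Tween-20. Pyruvate kinase from T. brucei plus substrate met compound, then ADP (130 uM final). Luminescence was read post 45 min RT.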
Shiga inhibitor: inhibitors of Shiga toxin in Vero cells | Vero cells, Shiga toxin protein synthesis inhibition reporter | inhibition, % at 38.7 µM | actives 9.2% (n = 290,000); in the data active means inhibition mostly above about 28%, no sharp cut-off; inactive means mostly below about 43%; further: 0% is about no effect
* = called active by the depositor; i = inactive; ? = inconclusive; · = no result shown; [ ] = remark or other dose. Unless noted, the call rests on the fitted dose curve; in most records, active means well fitted curve in the direction sought with a large enough effect; inconclusive means small, poorly fitted or top-dose-only effect, or another doubt; inactive means no such curve, though single readings can be large; an effect the other way counts as inactive or inconclusive.

SMILES	RE007 growth inh	FBPA Giardia inh	CHX counter	LmPK inhibitor	TbPYK inhibitor	Shiga inhibitor
Cc1cccc(N2CCN(C(=O)c3ccc4c(Cl)c5c(nc4c3)CCCC5)CC2)c1C	·	·	·	·	-1%	·
COc1ccc2nc(SCC(=O)NCc3ccc(F)cc3)[nH]c2c1	-10%	·	-6	-3%	6%	3
Cc1cccc(N2CCN(C(=O)CN3C(=O)COc4ccc(S(=O)(=O)N5CCCCCC5)cc43)CC2)c1C	·	·	·	·	2%	·
CC(=O)Nc1ccccc1C(=O)C(=O)Nc1ccc(C)c(C)c1	-8%	1%	40*	-2%	0%	40*
CCCCOc1ccc(C(=O)NNC(=O)C2C3C=CC(C3)C2C(=O)O)cc1 (configuration not stated)	16%	·	10*	0%	10%	18
Cc1cc(N)n2nc(-c3ccccc3)cc2n1	?	4%	60*	16µM*	-22%	89*
COC(=O)CCc1sc(Nc2ccccc2)nc1-c1ccc(OC)cc1	-6%	-7%	23*	3%	-5%	91*
COC(=O)c1ccc(CSc2nc3c(cnn3-c3ccc(C)cc3)c(=O)[nH]2)o1	3%	0%	-4	2%	4%	-4
CC1(C(=O)Nc2cccc(C#N)c2)CCN1C(=O)C/C=C/c1ccccc1 (configuration not stated)	-2%[18.4 µM]	·	·	·	-6%	·
CC(=O)N[C@@H]1CCSC1=O	·	5%[21.7 µM]	·	·	-9%[33.2 µM]	·
O=S(=O)(c1ccccc1)N1c2cc(Cl)ccc2Oc2nc3ccccc3nc21	-7%	-5%	65*	0%	2%	94*
COc1ccc(-n2ccnc(NCCc3ccc(S(N)(=O)=O)cc3)c2=O)cc1	·	·	·	·	3%	·
CCOC(=O)C1(Cc2ccccc2)CCCN(C(=O)c2cn[nH]c2)C1 (configuration not stated)	-11%	-12%	-2	-1%	-7%	-6
Nc1ccc(-c2nc3c(Cl)c(N)ccc3[nH]2)cc1	-9%	-2%	15	?	-10%	78*
CCN1CC(O)=C(c2nc3ccccc3s2)C1=N	-19%	-4%	24*	-3%	-6%	27
CCOc1ccc(C2C(=O)N(C3CCCCCC3)CC(=O)N2CCc2ccccc2)cc1OC (configuration not stated)	·	·	·	·	-4%	·
Cc1cc(C)cc(NS(=O)(=O)c2ccc(-c3cc(C)no3)cc2)c1	·	·	·	·	3%	·
Nc1c(-c2ccccc2)cnn1-c1cccc([N+](=O)[O-])c1	?	-2%	31*	1%	-5%	81*
O=C(NCCCN1CCN(c2ccccc2)CC1)c1nnc(Cc2c(F)cccc2Cl)o1	·	·	·	·	2%	·
COc1ccc(C(=O)/C=C(\C)Nc2ccc3c(c2)OCO3)cc1	-26%	·	49*	-2%	-6%	i
Fc1ccc2nc(Nc3nc4c(F)cc(F)cc4s3)sc2c1	-25%	8%	4	5%	-8%	39
CCCSc1nsc(NC(=O)CC)n1	-7%	0%	38*	?	-14%	72*
Cc1ccccc1CCNC(=O)c1ccc2c(c1)nc1n2CCCCC1	·	·	·	·	7%	·
COc1ccc(OC)c(CNC(=O)c2cnc3c(C)cccn3c2=O)c1	·	·	·	·	4%	·
Nc1nc(-c2ccccc2)ns1	2%	·	·	·	-5%	·
SMILES	RE007 growth inh	FBPA Giardia inh	CHX counter	LmPK inhibitor	TbPYK inhibitor	Shiga inhibitor
CCCCC(=O)Nc1nc2ccc(C(=O)OC)cc2s1	-1%	2%	27*	2%[11.5 µM]	-6%	97*
COc1ccc(-c2cc(C(=O)NCC(c3ccccc3)N(C)C)c3ccccc3n2)cc1OC (configuration not stated)	-12%	-1%	-5	4%	-11%	-1
CC(Oc1ccc(C(=O)NCCc2ccccc2)cc1)C(=O)O (configuration not stated)	10%	8%	9	7%	-4%	-9
COc1cc(/C=N/Nc2ccccc2[N+](=O)[O-])cc(OC)c1O	-20%	0%	26*	-5%	-12%	88*
O=C(NCc1ccccc1)c1cc2ccccc2oc1=O	4%	-4%	50*	1%	-2%	44*
Cc1ccc(N(Cc2cccs2)C(=O)c2ccc(OC(C)C)cc2)cc1	·	·	·	·	0%	·
COn1c(=O)c(-c2ccc(F)cc2)[n+]([O-])c2ccccc21	-9%	-10%	-2	3%	1%	3
Cc1ccccc1/C=N/NC(=O)Cn1nnc(N)n1	-14%	1%	-3	-3%	-5%	1
Cc1ccc(C(=O)COC(=O)c2cc(=O)[nH]c3ccccc23)cc1C	-1%	0%	24*	-4%	3%	150*
Cc1ccc(-n2c(=O)c3oc4ccccc4c3n(Cc3ccccc3)c2=O)cc1C	·	·	·	·	0%	·
COc1cccc(C(=O)NCCS(=O)(=O)N2CCC(C)CC2)c1	12%	·	·	·	3%	·
Cc1ncc(N=Nc2ccc(F)cc2)c(-c2ccc(Cl)cc2)n1	-6%	0%	-3	4%	-8%	-4
CC(=O)N1CCCN(C(=O)c2ccc3nc(Cc4ccccc4F)oc3c2)CC1	?	·	14*	-9%	0%	23
COc1ccc(C(=O)CN2CCN(S(=O)(=O)c3ccc(C(C)C)cc3)CC2)cc1	·	·	·	·	-1%	·
COc1cc2[nH]c3c(Cl)ncnc3c2cc1OC	5%	-26%	-2	-1%	-13%	-14
C/C(=N/NC(=O)c1cccc(C)c1)c1c(O)cc(C)oc1=O	-21%	?	31*	-1%	-1%	61*
COc1cc(-c2nnc(-c3ccccc3)o2)cc(OC)c1OC	-26%	-5%	6	1%	-11%	11
Clc1cccc(CSc2nnc(-c3c[nH]c4ccccc34)o2)c1	-28%	-18%	9.8*	-2%	3%	9
Nc1nc(N)c2sc3nc4c(cc3c2n1)CCC4	-9%	0%	25*	-17%	-20%	52
CC(=O)NCCNc1ccnc(-c2ccccc2C(F)(F)F)n1	·	-10%	·	·	·	·
COc1ccc(-c2nc(NC(=O)c3[nH]c(C)c(C(C)=O)c3C)sc2C)cc1	7%	-14%	8	0%	-3%	68*
CCc1ccc(S(=O)(=O)c2nnn3c2nc(NCCc2ccccc2)c2sccc23)cc1	·	·	·	·	-8%	·
CCN(CC1CCCO1)C(=O)c1cc(COc2ccc(OC)cc2Cl)on1 (configuration not stated)	-2%	12%	16*	-3%	3%	14
Cc1cc(NC(=O)COc2ccc(C)c(C)c2)no1	12%	8%	39*	0%	-2%	65*
